# Reference: PubChem BioAssay (EPA / NIEHS)
# The source made the active and inactive calls. How the source made its calls: active means hit-call score of the fitted dose curve at least 0.9, where 1 is the maximum; inactive means score below 0.9.
# Columns and labels:
# [1] = ATG_M_32_CIS: Attagene CIS-FACTORIAL HepG2 Assay for M32 Transcription Factor (Internal Marker) (AID 2282949); conditions: HepG2 Attagene cis-factorial M32 reporter, mRNA; actives raise or lower the signal;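 further: background control marker of the multiplexed CIS panel rather than a real target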
# In short: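 HepG2 cells transiently transfected with multiplexed cis-regulated reporter units, dosed 24 h. Reporter mRNA quantified by RT-PCR, 6-FAM labelling, HpaI digestion and capillary electrophoresis; bidirectional fit vs DMSO.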
# [2] = ATG_M_06_CIS: Attagene CIS-FACTORIAL HepG2 Assay for M06 Transcription Factor (Internal Marker) (AID 2282950); conditions: HepG2 Attagene CIS-FACTORIAL M06 internal marker reporter; actives raise or lower the signal
# In short: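 One of many multiplexed endpoints: HepG2 reporter mRNA after 24 h dosing, detected by RT-PCR and capillary electrophoresis fluorescence; gain or loss of signal analysed against DMSO.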
# [3] = target: Hypoxia-inducible factor 1-alpha (Homo sapiens) (UniProt Q16665); assay: ATG_HIF1a_CIS: Attagene CIS-FACTORIAL HepG2 Assay for human Hypoxia Inducible Factor 1 (HIF1A) (AID 2282951); conditions: HepG2 Attagene cis-factorial HIF1a reporter transcription; actives raise or lower the signal
# Hypoxia-inducible factor 1-alpha (Homo sapiens), sequence (Q16665 whole entry, looked up): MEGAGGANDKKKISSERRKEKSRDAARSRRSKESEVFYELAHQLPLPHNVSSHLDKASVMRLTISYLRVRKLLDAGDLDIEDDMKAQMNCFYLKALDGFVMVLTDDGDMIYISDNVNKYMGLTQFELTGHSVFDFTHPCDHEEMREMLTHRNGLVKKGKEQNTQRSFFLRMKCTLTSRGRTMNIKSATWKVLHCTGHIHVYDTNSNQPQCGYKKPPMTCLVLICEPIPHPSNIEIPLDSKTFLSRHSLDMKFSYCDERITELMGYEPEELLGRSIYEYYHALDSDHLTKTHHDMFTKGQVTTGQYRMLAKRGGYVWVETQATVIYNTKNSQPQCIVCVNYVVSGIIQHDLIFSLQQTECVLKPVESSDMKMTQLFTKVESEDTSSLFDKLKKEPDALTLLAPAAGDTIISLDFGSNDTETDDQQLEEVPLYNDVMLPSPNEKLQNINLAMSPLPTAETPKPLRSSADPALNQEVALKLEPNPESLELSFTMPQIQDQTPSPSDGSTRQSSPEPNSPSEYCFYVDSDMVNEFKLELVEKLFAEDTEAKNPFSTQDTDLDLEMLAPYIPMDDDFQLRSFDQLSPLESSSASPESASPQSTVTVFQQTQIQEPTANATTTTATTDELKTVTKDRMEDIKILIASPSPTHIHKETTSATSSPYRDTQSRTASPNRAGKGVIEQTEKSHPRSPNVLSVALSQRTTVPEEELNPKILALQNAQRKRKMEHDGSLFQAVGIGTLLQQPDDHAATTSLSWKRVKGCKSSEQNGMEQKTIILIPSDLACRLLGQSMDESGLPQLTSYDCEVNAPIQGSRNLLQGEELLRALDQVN
# In short: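 HepG2 cells transiently transfected with multiplexed cis-promoter reporter units; reporter mRNA read 24 h after dosing by RT-PCR, 6-FAM primer-extension labelling, HpaI digestion and capillary electrophoresis. Bidirectional fit versus DMSO baseline.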
# [4] = target: Hepatocyte nuclear factor 6 (Homo sapiens) (UniProt Q9UBC0); assay: ATG_HNF6_CIS: Attagene CIS-FACTORIAL HepG2 Assay for human Hepatocyte Nuclear Factor 6 (HNF6) (AID 2282952); conditions: HepG2 Attagene cis-factorial HNF6 reporter transcription; actives raise or lower the signal
# Hepatocyte nuclear factor 6 (Homo sapiens), sequence (Q9UBC0 whole entry, looked up): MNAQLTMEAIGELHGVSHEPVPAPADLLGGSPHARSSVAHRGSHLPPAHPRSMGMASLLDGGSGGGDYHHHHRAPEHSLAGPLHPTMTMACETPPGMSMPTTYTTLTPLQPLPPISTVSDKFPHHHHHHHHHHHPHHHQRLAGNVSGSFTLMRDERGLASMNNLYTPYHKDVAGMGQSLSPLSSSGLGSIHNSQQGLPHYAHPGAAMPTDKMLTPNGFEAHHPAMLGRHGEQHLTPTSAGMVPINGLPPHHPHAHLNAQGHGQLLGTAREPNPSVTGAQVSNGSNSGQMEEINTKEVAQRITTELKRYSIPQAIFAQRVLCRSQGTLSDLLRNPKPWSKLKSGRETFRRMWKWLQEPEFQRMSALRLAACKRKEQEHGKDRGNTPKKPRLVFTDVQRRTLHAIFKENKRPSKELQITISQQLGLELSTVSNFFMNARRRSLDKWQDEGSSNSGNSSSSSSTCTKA
# In short: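 HepG2, transient MRTU transfection (cis promoters); 24 h chemical exposure; total RNA → oligo(dT) RT → PCR → 6-FAM labelling → HpaI cut → CE; bidirectional fit vs DMSO.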
# [5] = target: Heat shock factor protein 1 (Homo sapiens) (UniProt Q00613); assay: ATG_HSE_CIS: Attagene CIS-FACTORIAL HepG2 Assay for human Heat Shock Transcription Factor 1 (HSE) (AID 2282953); conditions: HepG2 HSE cis-reporter, Attagene RNA transcription; actives raise or lower the signal
# Heat shock factor protein 1 (Homo sapiens), sequence (Q00613 whole entry, looked up): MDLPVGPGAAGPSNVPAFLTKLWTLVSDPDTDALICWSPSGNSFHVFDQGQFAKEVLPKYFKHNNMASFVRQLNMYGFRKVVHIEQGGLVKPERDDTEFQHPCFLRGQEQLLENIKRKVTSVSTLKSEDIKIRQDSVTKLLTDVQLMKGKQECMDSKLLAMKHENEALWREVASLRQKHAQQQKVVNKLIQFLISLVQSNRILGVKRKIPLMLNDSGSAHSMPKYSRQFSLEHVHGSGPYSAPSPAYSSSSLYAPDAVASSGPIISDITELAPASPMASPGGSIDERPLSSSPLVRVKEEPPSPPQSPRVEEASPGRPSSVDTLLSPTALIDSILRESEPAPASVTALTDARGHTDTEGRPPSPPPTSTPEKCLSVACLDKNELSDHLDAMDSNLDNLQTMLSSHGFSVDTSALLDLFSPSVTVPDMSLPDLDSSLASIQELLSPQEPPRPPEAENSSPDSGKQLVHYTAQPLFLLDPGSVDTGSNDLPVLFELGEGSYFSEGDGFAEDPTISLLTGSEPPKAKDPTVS
# In short: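 Using HepG2 with transfected cis-driven reporter constructs, compound effects on endogenous factor activity are scored as reporter mRNA change at 24 h. Detection: RT-PCR, HpaI digestion, capillary electrophoresis; bidirectional fitting to DMSO.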
# [6] = ATG_MRE_CIS: Attagene CIS-FACTORIAL HepG2 Assay for human Metal Responsive Element (MRE) (AID 2282954); conditions: HepG2 MRE cis-reporter transcription, Attagene multiplex; actives raise or lower the signal
# In short: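 Transient MRTU transfection of HepG2 (FuGene 6); 24 h dosing; total RNA → oligo(dT) RT, PCR, 6-FAM primer extension, HpaI cut, CE. Bidirectional fit vs DMSO.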
# [7] = target: Paired box protein Pax-6 (Homo sapiens) (UniProt P26367); assay: ATG_Pax6_CIS: Attagene CIS-FACTORIAL HepG2 Assay for human Paired Box 6 (PAX6) (AID 2282956); conditions: HepG2 CIS-FACTORIAL PAX6 reporter transcription, RNA readout; actives raise or lower the signal
# Paired box protein Pax-6 (Homo sapiens), sequence (P26367 whole entry, looked up): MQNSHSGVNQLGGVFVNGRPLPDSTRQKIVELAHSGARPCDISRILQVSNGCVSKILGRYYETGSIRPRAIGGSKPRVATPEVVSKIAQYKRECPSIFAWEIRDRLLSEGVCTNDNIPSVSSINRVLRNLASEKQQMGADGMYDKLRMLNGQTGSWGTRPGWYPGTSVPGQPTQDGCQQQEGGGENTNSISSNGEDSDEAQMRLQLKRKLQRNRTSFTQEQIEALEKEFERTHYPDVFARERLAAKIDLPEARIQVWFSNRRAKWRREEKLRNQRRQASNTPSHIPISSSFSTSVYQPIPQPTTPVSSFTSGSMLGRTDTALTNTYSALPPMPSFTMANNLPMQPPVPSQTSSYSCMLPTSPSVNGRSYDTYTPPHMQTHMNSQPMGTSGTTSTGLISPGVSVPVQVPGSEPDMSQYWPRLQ
# In short: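 Multiplexed cis-reporter HepG2 system; 24 h treatment; reporter mRNA read by RT-PCR/CE fluorescence; bidirectional fit vs DMSO.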
# [8] = ATG_PXRE_CIS: Attagene CIS-FACTORIAL HepG2 Assay for human Pregnane X Receptor Element (PXRE) (AID 2282957); conditions: HepG2 Attagene CIS-FACTORIAL PXRE reporter, mRNA; actives raise or lower the signal
# In short: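 Transfect HepG2 with MRTUs (cis promoter elements); dose chemical, incubate 24 h; isolate RNA, RT with oligo(dT), PCR, 6-FAM label, HpaI cut, CE. Gain/loss fit vs DMSO.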
# [9] = ATG_PPRE_CIS: Attagene CIS-FACTORIAL HepG2 Assay for human Peroxisome Proliferator-activated Response Element (PPRE) (AID 2282958); conditions: HepG2 PPRE cis-element reporter, Attagene transcription factor profiling; actives raise or lower the signal
# In short: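 HepG2 cells transiently transfected with multiplexed cis-element reporter units measure endogenous transcription factor activity. After 24 h compound exposure, reporter mRNA is quantified by RT-PCR, 6-FAM labeling, HpaI digestion and capillary electrophoresis; bidirectional fits are made against DMSO baseline.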
# [10] = ATG_RORE_CIS: Attagene CIS-FACTORIAL HepG2 Assay for human RAR-related Orphan Receptor Element (RORE) (AID 2282959); conditions: HepG2 Attagene cis-factorial RORE reporter, mRNA; actives raise or lower the signal
# In short: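 HepG2 cells transiently transfected with multiple cis-element reporter transcription units, exposed to chemical for 24 h. Reporter mRNA quantified by RT-PCR, 6-FAM primer-extension labeling, HpaI digestion and capillary electrophoresis; bidirectional fit versus DMSO baseline.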
# [11] = ATG_Sox_CIS: Attagene CIS-FACTORIAL HepG2 Assay for human SRY-box transcription factor (SOX) (AID 2282960); conditions: HepG2 Attagene cis-factorial SOX reporter, mRNA; actives raise or lower the signal
# In short: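 HepG2 cells transiently transfected with cis-element-driven multiple reporter transcription units, dosed 24 h; reporter mRNA measured by RT-PCR, FAM labelling, HpaI digestion and capillary electrophoresis. Bidirectional fit versus DMSO baseline.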
# [12] = target: Transcription factor Sp1 (Homo sapiens) (UniProt P08047); assay: ATG_Sp1_CIS: Attagene CIS-FACTORIAL HepG2 Assay for human Specificity Protein 1 (Sp1) (AID 2282961); conditions: HepG2 Sp1 cis-reporter transcription, actives raise or lower the signal
# Transcription factor Sp1 (Homo sapiens), sequence (P08047 whole entry, looked up): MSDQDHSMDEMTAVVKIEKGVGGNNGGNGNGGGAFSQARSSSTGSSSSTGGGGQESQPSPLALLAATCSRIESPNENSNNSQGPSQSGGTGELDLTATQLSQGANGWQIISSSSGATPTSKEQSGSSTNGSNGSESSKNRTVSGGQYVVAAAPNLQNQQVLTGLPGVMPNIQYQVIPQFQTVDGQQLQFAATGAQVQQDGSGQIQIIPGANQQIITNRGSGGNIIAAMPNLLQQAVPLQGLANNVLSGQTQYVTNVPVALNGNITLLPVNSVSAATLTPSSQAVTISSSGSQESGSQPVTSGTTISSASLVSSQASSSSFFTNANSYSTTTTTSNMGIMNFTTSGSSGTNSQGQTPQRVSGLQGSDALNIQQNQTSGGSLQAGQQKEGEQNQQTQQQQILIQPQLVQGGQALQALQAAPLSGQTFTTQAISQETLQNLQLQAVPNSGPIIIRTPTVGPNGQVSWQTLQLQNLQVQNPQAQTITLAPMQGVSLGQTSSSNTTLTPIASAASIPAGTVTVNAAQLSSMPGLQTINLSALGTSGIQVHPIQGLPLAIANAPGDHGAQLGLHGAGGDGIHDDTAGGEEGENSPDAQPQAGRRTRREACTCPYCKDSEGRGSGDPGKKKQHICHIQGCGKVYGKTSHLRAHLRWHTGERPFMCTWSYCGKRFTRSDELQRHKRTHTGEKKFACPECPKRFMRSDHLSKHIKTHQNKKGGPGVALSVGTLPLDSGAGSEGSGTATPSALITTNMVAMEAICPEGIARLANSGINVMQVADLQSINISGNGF
# In short: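 HepG2 cells transiently transfected with multiple reporter transcription units driven by cis-regulatory elements; Sp1-responsive reporter mRNA measured 24 h after dosing by RT-PCR and capillary electrophoresis fluorescence, fitted bidirectionally against DMSO baseline.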
# [13] = ATG_SREBP_CIS: Attagene CIS-FACTORIAL HepG2 Assay for human Sterol Regulatory Element Binding (SREBP) (AID 2282962); conditions: HepG2 Attagene cis-factorial SREBP reporter, mRNA; actives raise or lower the signal
# In short: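 mRNA induction of transfected cis-promoter reporters in HepG2 cells, 24 h post-dose. Detection: RT-PCR with 6-FAM-labelled products, HpaI digest, capillary electrophoresis. DMSO served as negative control and baseline.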
# [14] = target: Signal transducer and activator of transcription 3 (Homo sapiens) (UniProt P40763); assay: ATG_STAT3_CIS: Attagene CIS-FACTORIAL HepG2 Assay for human Signal Transducer and Activator of Transcription 3 (STAT3) (AID 2282963); conditions: HepG2, Attagene cis-factorial STAT3 reporter transcription; actives raise or lower the signal
# Signal transducer and activator of transcription 3 (Homo sapiens), sequence (P40763 whole entry, looked up): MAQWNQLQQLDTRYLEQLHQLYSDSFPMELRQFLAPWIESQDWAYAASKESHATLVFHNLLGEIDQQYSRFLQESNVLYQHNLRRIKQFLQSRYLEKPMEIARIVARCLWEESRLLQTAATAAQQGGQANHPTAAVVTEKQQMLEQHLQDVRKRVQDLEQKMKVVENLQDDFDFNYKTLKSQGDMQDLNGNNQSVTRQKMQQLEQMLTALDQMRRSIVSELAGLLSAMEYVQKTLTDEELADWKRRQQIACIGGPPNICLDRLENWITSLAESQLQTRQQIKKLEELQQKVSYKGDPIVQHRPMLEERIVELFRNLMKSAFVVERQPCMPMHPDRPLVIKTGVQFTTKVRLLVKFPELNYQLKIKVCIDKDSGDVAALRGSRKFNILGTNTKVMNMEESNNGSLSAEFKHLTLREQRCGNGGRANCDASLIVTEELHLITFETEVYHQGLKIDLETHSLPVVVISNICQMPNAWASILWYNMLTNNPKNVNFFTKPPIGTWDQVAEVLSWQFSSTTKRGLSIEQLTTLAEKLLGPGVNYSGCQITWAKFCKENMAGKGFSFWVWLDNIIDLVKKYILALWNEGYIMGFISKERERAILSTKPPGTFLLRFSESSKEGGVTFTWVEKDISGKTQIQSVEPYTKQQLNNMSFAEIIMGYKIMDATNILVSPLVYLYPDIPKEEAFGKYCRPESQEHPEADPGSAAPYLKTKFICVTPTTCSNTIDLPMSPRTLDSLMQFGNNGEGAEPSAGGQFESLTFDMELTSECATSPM
# In short: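 Endogenous STAT3-responsive cis-element activity was read in transiently transfected HepG2 cells after 24 h treatment. Reporter transcripts were quantified via RT-PCR and capillary electrophoresis, with DMSO as negative control and bidirectional curve fitting.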
# [15] = ATG_TA_CIS: Attagene CIS-FACTORIAL HepG2 Assay for human TA Basal Promoter (AID 2282964); conditions: HepG2 Attagene CIS-factorial TA basal promoter reporter; actives raise or lower the signal
# In short: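 Transient MRTU transfection of HepG2 preceded 24 h compound exposure. Reporter mRNA levels were then read by RT-PCR with capillary electrophoresis, and this background-control endpoint was fitted bidirectionally to DMSO.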
# [16] = ATG_TCF_b_cat_CIS: Attagene CIS-FACTORIAL HepG2 Assay for human T-Cell-Factor with beta-catenin (TCF/b-cat) (AID 2282965); conditions: HepG2 TCF/beta-catenin cis-reporter transcription, actives raise or lower the signal
# In short: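 Measured: reporter mRNA in HepG2 transiently transfected with cis-promoter reporter units, 24 h after chemical addition. Fitting was bidirectional, DMSO as negative control.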
# [17] = ATG_TAL_CIS: Attagene CIS-FACTORIAL HepG2 Assay for human TAL Basal Promoter (AID 2282966); conditions: HepG2 Attagene cis-factorial TAL promoter reporter; actives raise or lower the signal;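 further: background control endpoint measuring basal TAL promoter reporter mRNA not a specific factor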
# In short: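 Fluorescence of labelled reporter cDNA fragments, resolved by capillary electrophoresis, gave the readout. Human HepG2 liver cells carried transiently transfected cis-element reporter units and were treated for 24 hours; activity was fitted bidirectionally against DMSO.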
# [18] = ATG_VDRE_CIS: Attagene CIS-FACTORIAL HepG2 Assay for human Vitamin D Receptor Element (VDRE) (AID 2282968); conditions: HepG2 VDRE cis-reporter transcription, actives raise or lower the signal
# In short: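 Reporter mRNA induction, quantified by capillary electrophoresis of fluorescently labelled RT-PCR products, was read 24 h after dosing HepG2 cells carrying transiently transfected cis-regulated reporter units; gain or loss relative to DMSO.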
# [19] = ATG_PBREM_CIS: Attagene CIS-FACTORIAL HepG2 Assay for human Phenobarbital-responsive Enhancer Module (PBREM) (AID 2282955); conditions: HepG2 PBREM cis-reporter, Attagene multiplexed transcription; actives raise or lower the signal
# In short: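 HepG2 cells transiently transfected with multiple cis-regulated reporter transcription units; endogenous factor activity at the PBREM element measured as reporter mRNA 24 h after dosing, via RT-PCR and capillary electrophoresis of fluorescent fragments; bidirectional fitting versus DMSO.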
# [20] = ATG_TGFb_CIS: Attagene CIS-FACTORIAL HepG2 Assay for human Transforming Growth Factor (TGF) (AID 2282967); conditions: HepG2 Attagene CIS TGFb reporter, mRNA transcription; actives raise or lower the signal
# In short: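 After a 24-hour incubation with compound, transfected HepG2 cells were lysed for RNA; reporter cDNA was amplified, fluorescently end-labeled and separated by CE. DMSO served as baseline for bidirectional fits.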
compound,measurement,setting,value
Clc1ccc(C(Cl)(Cl)Cl)cn1,outcome,[1],inactive
same,outcome,[2],inactive
same,outcome,[3],inactive
same,outcome,[4],inactive
same,outcome,[5],inactive
same,outcome,[6],inactive
same,outcome,[7],inactive
same,AC50,[8],14.1 µM (active)
same,outcome,[9],inactive
same,outcome,[10],inactive
same,outcome,[11],inactive
same,outcome,[12],inactive
same,outcome,[13],inactive
same,outcome,[14],inactive
same,outcome,[15],inactive
same,outcome,[16],inactive
same,outcome,[17],inactive
same,outcome,[18],inactive
CCCCCCCCCCCCCCC(Br)C(=O)O (stereo unspecified),AC50,[1],164 µM (active)
same,AC50,[2],183 µM (active)
same,AC50,[3],150 µM (active)
same,AC50,[4],187 µM (active)
same,AC50,[5],154 µM (active)
same,AC50,[6],161 µM (active)
same,AC50,[19],100 µM (active)
same,outcome,[8],inactive
same,AC50,[9],42.2 µM (active)
same,AC50,[10],111 µM (active)
same,outcome,[11],inactive
same,outcome,[12],inactive
same,outcome,[13],inactive
same,outcome,[14],inactive
same,AC50,[15],110 µM (active)
same,outcome,[16],inactive
same,AC50,[20],162 µM (active)
same,AC50,[18],162 µM (active)
Nc1nc(=S)[nH][nH]1,outcome,[1],inactive
same,outcome,[2],inactive
same,outcome,[3],inactive
same,outcome,[4],inactive
same,outcome,[5],inactive
same,outcome,[6],inactive
same,outcome,[7],inactive
same,outcome,[8],inactive
same,outcome,[9],inactive
same,outcome,[10],inactive
same,outcome,[11],inactive
same,outcome,[12],inactive
same,outcome,[13],inactive
same,outcome,[14],inactive
same,outcome,[15],inactive
same,outcome,[16],inactive
same,outcome,[17],inactive
same,outcome,[18],inactive
O=S(=O)(C(Cl)(Cl)Cl)C(Cl)(Cl)Cl,outcome,[1],inactive
same,outcome,[2],inactive
same,outcome,[3],inactive
same,outcome,[4],inactive
same,AC50,[5],7.93 µM (active)
same,AC50,[6],16.5 µM (active)
same,outcome,[19],inactive
same,AC50,[8],11.1 µM (active)
same,outcome,[9],inactive
same,AC50,[11],11.1 µM (active)
same,AC50,[12],11.1 µM (active)
same,AC50,[13],16.8 µM (active)
same,outcome,[14],inactive
same,AC50,[15],16.9 µM (active)
same,AC50,[16],7.46 µM (active)
same,outcome,[17],inactive
same,outcome,[20],inactive
same,AC50,[18],16.7 µM (active)
O=[N+]([O-])c1ccc(Nc2ccccc2)cc1,outcome,[1],inactive
same,outcome,[2],inactive
same,outcome,[3],inactive
same,outcome,[4],inactive
same,outcome,[5],inactive
same,AC50,[6],80.4 µM (active)
same,AC50,[19],23.8 µM (active)
same,outcome,[7],inactive
same,outcome,[10],inactive
same,outcome,[11],inactive
same,outcome,[12],inactive
same,outcome,[13],inactive
same,outcome,[14],inactive
same,outcome,[15],inactive
same,outcome,[16],inactive
same,outcome,[17],inactive
same,outcome,[20],inactive
same,AC50,[18],19.2 µM (active)
C=CC(Cl)CCl (stereo unspecified),outcome,[1],inactive
same,outcome,[2],inactive
same,outcome,[3],inactive
same,outcome,[4],inactive
same,outcome,[6],inactive
same,outcome,[19],inactive
same,outcome,[7],inactive
same,AC50,[8],3.12 µM (active)
same,outcome,[10],inactive
same,outcome,[11],inactive
same,outcome,[12],inactive
same,outcome,[13],inactive
same,outcome,[14],inactive
same,outcome,[15],inactive
same,outcome,[16],inactive
same,outcome,[17],inactive
same,outcome,[20],inactive
same,outcome,[18],inactive
c1ccc2c(c1)Oc1ccccc1O2,outcome,[1],inactive
same,outcome,[2],inactive
same,outcome,[3],inactive
same,outcome,[4],inactive
same,outcome,[6],inactive
same,outcome,[19],inactive
same,outcome,[7],inactive
same,outcome,[10],inactive
same,outcome,[11],inactive
same,outcome,[12],inactive
same,outcome,[13],inactive
same,outcome,[14],inactive
same,outcome,[15],inactive
same,outcome,[16],inactive
same,outcome,[17],inactive
same,outcome,[20],inactive
same,outcome,[18],inactive
O=C(Nc1ccc(Br)cc1)c1cc(Br)cc(Br)c1O,outcome,[1],inactive
same,outcome,[2],inactive
same,outcome,[3],inactive
same,outcome,[4],inactive
same,AC50,[5],132 µM (active)
same,AC50,[6],13.3 µM (active)
same,AC50,[9],5.26 µM (active)
same,outcome,[10],inactive
same,outcome,[11],inactive
same,outcome,[12],inactive
same,outcome,[13],inactive
same,outcome,[14],inactive
same,outcome,[15],inactive
same,outcome,[16],inactive
same,AC50,[20],4.16 µM (active)
same,AC50,[18],6.47 µM (active)
